A selection: hits, their analogues and other compounds. The true share with any hit is near 18%.
IL1B secr inh – inhibitors of inflammasome signaling (IL-1 beta secretion); hit rate 4.7% among 360,000; THP-1 LPS/ATP IL-1B secretion, AlphaLISA, 16 h; stronger effect = lower value; AID 743279; activity change, % at 57.5 µM; in the data active means activity change below about -50%; inconclusive means mostly about -30% to -49%; further: on the % scale 0 is the no-effect control and ±100 the full control effect
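THP-1 cells pretreated 1 hr with compounds (up to 57.5 uM final), then stimulated with LPS (250 ng/mL final) plus ATP (1.25 mM final); secreted IL-1B measured by AlphaLISA after 16 hr, decreased signal indicating inhibition.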
HepG2 tox-1 – kills HepG2 cells in TGF-b inhibitor counter-screen; HepG2 CAGA-GFP viability, ATP luminescence, 18 h; Potency, µM (doses to about 46.1 µM), for the others: at the highest dose activity change, negative = cytotoxicity, actives largely listed as cytotoxic; hit rate 0.76% among 410,000; further: potency means the concentration at half of the fitted maximal effect
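CellTiter-Glo luminescence gave cytotoxicity after 18 hours at 37 degrees C. The cells were HepG2 CAGA-GFP in 1% FBS DMEM, stimulated with 500 pg/mL TGF-beta after compound addition. %Activity was normalised to no-cell wells (complete cell-killing) and DMSO (no toxicity), and curves were fitted and classified.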
TDP1 block – blocks human tyrosyl-DNA phosphodiesterase 1; Potency, µM (series often up to 130 µM), without a hit: at the highest dose activity change, negative = inhibition, most hits filed as inhibitors; recombinant TDP1, AlphaScreen DNA substrate cleavage; AID 485290; Q9NUW8; hit rate 0.28% among 350,000; further: potency means the concentration at half of the fitted maximal effect; on the % scale 0 is the no-effect control and ±100 the full control effect; nearly all actives have a fitted effect of over 40% in size
Target sequence (Q9NUW8 whole entry, looked up): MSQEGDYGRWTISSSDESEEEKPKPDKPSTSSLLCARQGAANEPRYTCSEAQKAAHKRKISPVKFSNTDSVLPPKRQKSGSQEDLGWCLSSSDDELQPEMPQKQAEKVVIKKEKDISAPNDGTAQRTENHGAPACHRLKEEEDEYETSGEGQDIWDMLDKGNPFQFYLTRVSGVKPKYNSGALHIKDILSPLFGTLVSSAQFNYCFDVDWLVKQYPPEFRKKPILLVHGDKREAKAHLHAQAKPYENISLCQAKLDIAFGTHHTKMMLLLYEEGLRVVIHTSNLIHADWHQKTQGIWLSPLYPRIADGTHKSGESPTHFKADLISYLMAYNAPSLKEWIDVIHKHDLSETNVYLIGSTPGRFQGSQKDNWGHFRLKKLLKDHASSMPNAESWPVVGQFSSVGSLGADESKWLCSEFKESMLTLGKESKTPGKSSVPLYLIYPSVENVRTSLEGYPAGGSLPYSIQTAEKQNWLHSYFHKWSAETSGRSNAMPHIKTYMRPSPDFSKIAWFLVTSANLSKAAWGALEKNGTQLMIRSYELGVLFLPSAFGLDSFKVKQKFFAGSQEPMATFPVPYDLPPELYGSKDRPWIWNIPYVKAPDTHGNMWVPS
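Tdp1 1 nM final; 15 min RT w/ cpd; substrate 15 nM, 5 min; beads 10 ug/ml, 10 min; AlphaScreen read. Neg ctrl: no enzyme.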
TGFb SMAD3 inh – TGF-b pathway inhibition; HepG2 CAGA-GFP TGF-b/SMAD3 reporter, GFP fluorescence, 18 h; TGF-beta stimulated, 500 pg/mL final; Potency, µM (series often up to 46.1 µM), for the others: top-dose activity, negative = inhibition, actives largely listed as inhibitors; hit rate 1.2% among 410,000; AID 588855; further: potency means the concentration at half of the fitted maximal effect; on the % scale 0 is the no-effect control and ±100 the full control effect; nearly all actives have a fitted effect of over 65% in size
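Per well, imaged GFP fluorescence of HEPG2 CAGA-GFP cells gives the signal; cells get compound, then TGF-beta (500 pg/mL final), 18 h at 37 degrees C; %Activity versus -TGF-beta and +DMSO controls.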
DT40 TDP1 CPT – growth inhibition of DT40 Tdp1-/-;hTDP1 cells with camptothecin (screen for TDP1 inhibitors); AID 686979; Potency, µM (doses to about 46.2 µM), inactives show top-dose activity change, negative = growth inhibition, most hits filed as inhibitors; hit rate 12% among 420,000; chicken DT40 Tdp1-/-;hTDP1 cells + 20 nM CPT, ATP luminescence, 48 h; further: potency means the concentration at half of the fitted maximal effect; on the % scale 0 is the no-effect control and ±100 the full control effect; nearly all actives have a fitted effect of over 55% in size
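Chicken DT40 Tdp1-/- cells stably complemented with human TDP1 were seeded at 400 cells/well in medium containing 20 nM camptothecin, exposed to pin-transferred compounds, and grown at 37 °C for at least 48 hr. Viability was read as ATP luminescence.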
DT40 TDP1 no CPT – qHTS for Inhibitors of human tyrosyl-DNA phosphodiesterase 1 (TDP1): qHTS in cells in absence of CPT; DT40 Tdp1-/- hTDP1 cells, no CPT, ATP luminescence, 48 h; Potency, µM (highest dose often 46.2 µM), for the others: top-dose activity change, negative = growth inhibition, hits mostly inhibitors; hit rate 15% among 420,000; further: potency means the concentration at half of the fitted maximal effect; on the % scale 0 is the no-effect control and ±100 the full control effect; nearly all actives have a fitted effect of over 55% in size
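Readout: luminescence from CellTiter-Glo after 30 min in the dark at RT. Cells: DT40 Tdp1-/- with stable hTDP1, 400/well. Exposure: compounds alone, ≥48 hr, 37 °C.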
TGFb CAGA inh – confirmation of TGF-b signaling inhibitors in HepG2 reporter cells; HepG2 CAGA-GFP TGF-b reporter, GFP fluorescence, 18 h; cells stimulated with TGF-beta, 500 pg/mL; Potency, µM (highest dose often 46.1 µM), inactives show top-dose activity, negative = inhibition, actives largely listed as inhibitors; AID 720534; shares compounds with TGFb SMAD3 inh; hit rate 63% among 1,600; further: potency means the concentration at half of the fitted maximal effect; on the % scale 0 is the no-effect control and ±100 the full control effect; nearly all actives have a fitted effect of over 65% in size
HepG2 tox-2 – counter-screen for TGF-b inhibitors: cytotoxicity in HepG2 cells | shares compounds with TGFb SMAD3 inh | HepG2 CAGA-GFP viability, ATP luminescence, 18 h; cells stimulated with TGF-beta, 500 pg/mL | Potency, µM (top dose mostly 46.1 µM), for inactives: at the top dose activity, negative = cytotoxicity, usual class: inhibitors | hit rate 27% among 1,600 | AID 720535; further: potency means the concentration at half of the fitted maximal effect; on the % scale 0 is the no-effect control and ±100 the full control effect; nearly all actives have a fitted effect of over 70% in size
CCL64 TGFb inh – orthogonal confirmation of TGF-b inhibitors in CCL64 cells. shares compounds with TGFb SMAD3 inh. CCL64 CAGA-GFP reporter, TGF-b stimulated, GFP fluorescence, 18 h. Potency, µM (top dose mostly 46.1 µM), without a hit: at the top dose activity, negative = inhibition, actives largely listed as inhibitors. hit rate 41% among 1,600; further: potency means the concentration at half of the fitted maximal effect; nearly all actives have a fitted effect of over 65% in size
COP TGFb inh – TGF-b inhibition validated with COP promoter; AID 720537; shares compounds with TGFb SMAD3 inh; hit rate 3% among 1,600; Potency, µM (doses to about 46.1 µM), for the others: at the top dose activity, negative = inhibition, most hits filed as inhibitors; HepG2 COP-GFP TGF-b reporter, GFP fluorescence, 18 h; cells stimulated by added recombinant TGF-beta; further: potency means the concentration at half of the fitted maximal effect; nearly all actives have a fitted effect of over 70% in size
Starred values were filed as active, the others as inactive; ? = inconclusive; . = no result given; [ ] = dose if it differs, or a comment. Unless noted, the call rests on the fitted dose curve; in most records, active means well fitted curve in the direction sought with a large enough effect; inconclusive means small, poorly fitted or top-dose-only effect, or another doubt; inactive means no such curve, though single readings can be large; an effect the other way counts as inactive or inconclusive.

SMILES	IL1B secr inh	HepG2 tox-1	TDP1 block	TGFb SMAD3 inh	DT40 TDP1 CPT	DT40 TDP1 no CPT	TGFb CAGA inh	HepG2 tox-2	CCL64 TGFb inh	COP TGFb inh
CC(=O)Nc1ccccc1NC(=O)c1ccc(C)cc1C	-1.7	-0.1%	0.0%	1.3%	-0.2%	-14.9%	.	.	.	.
CS(=O)(=O)c1ccc(C(=O)OCC(=O)NC(=O)C2CCCCC2)cc1[N+](=O)[O-]	-60.3*	-115.9%	8.8%	10µM*	9.2µM*	?	11.6µM*	?	?	?
COc1ccc(C2CC(c3c(-c4ccccc4)c4cc(Cl)ccc4[nH]c3=O)=NN2S(C)(=O)=O)cc1OC (centres undefined)	?	-79.2%	6.3%	8.91µM*	?	-25.6%	?	-1.3%	?	19.2%
CC(C)Oc1cc(O)c2c(=O)c(-c3ccc(O)cc3)coc2c1	-7.9	-26.4%	0.0%	?	-6.3%	-27.2%	.	.	.	.
COc1ccc(NC(=O)C2CCCN(c3ncccn3)C2)cc1 (centres undefined)	2.6	-9.8%	-1.2%[0.0935 µM]	-0.5%	-1.3%	-5.3%	.	.	.	.
Cc1cccc(N2CCN(C(=O)CCCSc3nc4ccccc4[nH]3)CC2)c1C	?	-34.3%	6.4%	?	16.4µM*	?	?	?	13µM*	40.6%
O=C(NCCc1c[nH]c2ccccc12)OCCCCOC(=O)NCCc1c[nH]c2ccccc12	-50.8*	-42.2%	6.2%	10µM*	18.4µM*	23.1µM*	?	16.4µM*	18.4µM*	41.3%
O=C(CCN1C(=O)/C(=C\c2ccccc2)SC1=S)NNC(=O)c1cccnc1	16.9	14.4%	3.2%	13.3%	?	?	.	.	.	.
COC(=O)c1sc(N2C(=O)c3oc4ccccc4c(=O)c3C2c2ccc(O)cc2)nc1C (centres undefined)	.	0.3%	1.1%	-7.4%	-19.0%	-1.8%	.	.	.	.
COC(=O)CNc1nc(C2CC2)nc2c1nnn2Cc1ccccc1Cl	15.4	-16.1%	0.1%[56.1 µM]	-24.9%	-16.7%	-19.9%	.	.	.	.
CC(=O)Nc1nc2ccccc2n1CCOc1ccccc1	24.2	-34.9%	6.6%	4.4%	?	?	.	.	.	.
Clc1ccc(-c2c[n+](Cc3ccc(Cl)c(Cl)c3)c3n2CCC3)cc1	.	.	5.4%	.	.	.	.	.	.	.
